Screening results (PubChem BioAssay)
DT40 TDP1 no CPT = qHTS for Inhibitors of human tyrosyl-DNA phosphodiesterase 1 (TDP1): qHTS in cells in absence of CPT. Potency, µM (doses to about 46.2 µM), inactives show top-dose activity change, negative = growth inhibition, hits mostly inhibitors. actives 15% (n = 420,000). DT40 Tdp1-/- hTDP1 cells, no CPT, ATP luminescence, 48 h; also: potency is read from the fitted curve at half-maximal effect; % is scaled to controls: 0 for no effect and ±100 for the full control effect; nearly all actives have a fitted effect of over 55% in size
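Cells were dispensed at 400 per well, compounds added by pin tool, plates incubated ≥48 hr at 37 °C, then CellTiter-Glo added for 30 min at room temperature before luminescence reading. Line: DT40 Tdp1-/- complemented with hTDP1; camptothecin omitted.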
IL-1B inflam inh = qHTS for Inhibitors of Inflammasome Signaling: IL-1-beta AlphaLISA Primary Screen | actives 4.7% (n = 360,000) | activity change, % at 57.5 µM | AID 743279, 2014 | THP-1 LPS/ATP IL-1B secretion, AlphaLISA, 16 h; hits give low values; in the data active = activity change below about -50%; inconclusive = mostly about -30% to -49%; also: % is scaled to controls: 0 for no effect and ±100 for the full control effect
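THP-1 cells pretreated 1 hr with compounds (up to 57.5 uM final), then stimulated with LPS (250 ng/mL final) plus ATP (1.25 mM final); secreted IL-1B measured by AlphaLISA after 16 hr, decreased signal indicating inhibition.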
TDP1 inh = qHTS Assay for Inhibitors of Tyrosyl-DNA Phosphodiesterase (TDP1) | Tyrosyl-DNA phosphodiesterase 1 (Homo sapiens), Q9NUW8 | recombinant TDP1, AlphaScreen DNA substrate cleavage | Potency, µM (doses to about 130 µM), without a hit: at the highest dose activity change, negative = inhibition, most hits filed as inhibitors | actives 0.28% (n = 350,000); also: potency is read from the fitted curve at half-maximal effect; % is scaled to controls: 0 for no effect and ±100 for the full control effect; nearly all actives have a fitted effect of over 40% in size
Target sequence (Q9NUW8 whole entry, looked up): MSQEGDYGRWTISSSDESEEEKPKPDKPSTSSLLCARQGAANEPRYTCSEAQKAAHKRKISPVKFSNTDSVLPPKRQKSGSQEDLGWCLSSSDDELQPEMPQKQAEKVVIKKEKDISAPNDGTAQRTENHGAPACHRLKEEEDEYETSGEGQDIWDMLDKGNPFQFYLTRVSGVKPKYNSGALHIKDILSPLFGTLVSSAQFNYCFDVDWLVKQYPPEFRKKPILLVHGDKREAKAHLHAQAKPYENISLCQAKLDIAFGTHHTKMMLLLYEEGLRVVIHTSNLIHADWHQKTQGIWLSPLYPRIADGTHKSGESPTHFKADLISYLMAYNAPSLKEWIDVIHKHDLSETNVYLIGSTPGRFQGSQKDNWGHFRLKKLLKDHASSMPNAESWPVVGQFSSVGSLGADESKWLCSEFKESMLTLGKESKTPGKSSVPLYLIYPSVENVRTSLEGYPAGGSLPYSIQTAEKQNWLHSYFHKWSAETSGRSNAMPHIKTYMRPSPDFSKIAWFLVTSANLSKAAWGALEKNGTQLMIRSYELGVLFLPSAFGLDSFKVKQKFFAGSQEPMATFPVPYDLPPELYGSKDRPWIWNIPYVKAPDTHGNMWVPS
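Compounds were preincubated with Tdp1 (1 nM final) for 15 min at room temperature before substrate (15 nM final) started a 5 min reaction; beads (10 ug/ml final) were then added for 10 min before AlphaScreen detection.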
HepG2 tox = qHTS for Inhibitors of TGF-b: Cytotox Counterscreen. actives 0.76% (n = 410,000). Potency, µM (doses to about 46.1 µM), inactives show top-dose activity change, negative = cytotoxicity, hits mostly cytotoxic. HepG2 CAGA-GFP viability, ATP luminescence, 18 h; also: potency is read from the fitted curve at half-maximal effect
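HepG2 CAGA-GFP cells (1000/well, DMEM with 1% FBS) received compound, then TGF-beta at 500 pg/mL final, and were incubated 18 hours at 37 degrees C. Viability was read by CellTiter-Glo luminescence. Media-only wells were set as complete cell-killing and DMSO as no toxicity.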
TDP1 cell CPT = qHTS for Inhibitors of human tyrosyl-DNA phosphodiesterase 1 (TDP1): qHTS in cells in presence of CPT; actives 12% (n = 420,000); Potency, µM (highest dose often 46.2 µM), for the others: at the top dose activity change, negative = growth inhibition, usual class: inhibitors; chicken DT40 Tdp1-/-;hTDP1 cells + 20 nM CPT, ATP luminescence, 48 h; also: potency is read from the fitted curve at half-maximal effect; % is scaled to controls: 0 for no effect and ±100 for the full control effect; nearly all actives have a fitted effect of over 55% in size
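Chicken DT40 Tdp1-/- cells stably complemented with human TDP1 were seeded at 400 cells/well in medium containing 20 nM camptothecin, exposed to pin-transferred compounds, and grown at 37 °C for at least 48 hr. Viability was read as ATP luminescence.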
TGFb SMAD3 inh = qHTS for Inhibitors of TGF-b. HepG2 CAGA-GFP TGF-b/SMAD3 reporter, GFP fluorescence, 18 h; TGF-beta stimulated, 500 pg/mL final. Potency, µM (highest dose often 46.1 µM), for the others: at the highest dose activity, negative = inhibition, most hits filed as inhibitors. actives 1.2% (n = 410,000); also: potency is read from the fitted curve at half-maximal effect; % is scaled to controls: 0 for no effect and ±100 for the full control effect; nearly all actives have a fitted effect of over 65% in size
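Cell-based qHTS in HEPG2 carrying a CAGA-GFP Smad reporter; compounds added before 500 pg/mL final TGF-beta, 18 h incubation at 37 degrees C, GFP fluorescence quantified per cell by imaging cytometry.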
Numbers without * were called inactive; ? = inconclusive; / = no result shown; [ ] = dose if it differs, or a comment. Compounds with a hit are over-represented: about 18% of the library has one in this group of screens. Unless noted, calls follow the shape of the dose curve; as a rule, active = well fitted curve in the direction sought with a large enough effect; inconclusive = small, poorly fitted or top-dose-only effect, or another doubt; inactive = no such curve, though single readings can be large; an effect the other way counts as inactive or inconclusive.

SMILES	DT40 TDP1 no CPT	IL-1B inflam inh	TDP1 inh	HepG2 tox	TDP1 cell CPT	TGFb SMAD3 inh
Cc1noc(-c2ccc(Cl)cc2)c1C(=O)O/N=C(\N)c1ccc(C(C)(C)C)cc1	?	-66*	/	-95%	?	?
CN(C(=O)COC(=O)c1ccccc1OCC(=O)Nc1ccc(Br)cc1)c1ccccc1	11µM*	/	/	/	?	/
C/C(=N\NC(=O)COc1ccc(C(C)(C)C)cc1)c1ccc(OC(F)F)cc1	?	-13	4%	-28%	-3%	-24%
CCCOc1ccc(C2c3c(-c4c(C)cc(C)cc4O)n[nH]c3C(=O)N2CCO)cc1 (centres undefined)	23µM*	/	2%	7%	21µM*	23%
O=C(COc1ccccc1F)Nc1ccc2c(c1)OCCO2	-13%	6	-2%[0.0935 µM]	7%	4%	14%
CCc1ccc2[nH]c(=O)c(CN(CCN(CC)CC)C(=O)NC3CCCCC3)cc2c1	26µM*	-56*	10%	-72%	15µM*	?
Cc1cc(C)c2c(c1)-c1c(ssc1=S)C(C)(C)N2C(=O)CSc1nncn1C	23µM*	-11	9%	-25%	26µM*	6.3µM*
CCOC(=O)c1cccc(NC(=O)c2ccc3c(c2)nnn3C2CCCC2)c1	?	/	-3%	-3%	?	-18%
COCC(C)n1c(C)cc(C(=O)CSc2nnc(-c3ccco3)o2)c1C (centres undefined)	?	-17	4%	-11%	?	-3%
COC(=O)[C@@]1(Cc2ccccc2)[C@H]2C(=O)N(C)C(=O)[C@H]2[C@H]2CN=C(SCc3ccc(C)cc3)N21	16µM*	-8	1%[56.1 µM]	-8%	18µM*	-38%
COc1ccc(/C=C2\N=C(C(C)(C)C)OC2=O)c(OC)c1	8.2µM*	31	3%	-12%	7.3µM*	-13%
CCCCn1c(N)c(N(CCOC)C(=O)c2ccco2)c(=O)[nH]c1=O	-1%	5	0%	-7%	21%	-4%
Cc1cc(Cl)ccc1NC(=O)C1CCCN1S(=O)(=O)c1ccc2c(c1)CCCC(=O)N2 (centres undefined)	8.2µM*	/	0%	-26%	15µM*	?
O=C(NNc1ccc(O)cc1)c1ccc(Br)cc1	12µM*	31	6%	-3%	21µM*	5%
Cc1ccc(Cl)cc1NC(=O)c1cc(-c2ccc3c(c2)OCCO3)on1	?	/	-4%	-24%	15µM*	?
CCCn1nc(NC(=O)c2cccs2)c2cc3ccc(C)cc3nc21	?	-16	/	-17%	?	-11%
Cc1ccccc1CSc1ccc2nnc(-c3ccccn3)n2n1	?	?	4%	7%	-23%	25%
CCOC(=O)c1c(C)[nH]c(C)c1C(=O)COC(=O)C1CCCN1S(=O)(=O)c1ccccc1F (centres undefined)	15µM*	27	7%	-19%	12µM*	-9%
CCN(C(=O)COC(=O)C1CCN(S(=O)(=O)c2cccs2)CC1)c1ccccc1	-2%	17	0%	1%	-3%	3%
CCCCSc1nc2sc3c(c2c(=O)n1-c1ccc(OC)cc1)CCN(C)C3	?	-8	/	8%	?	0%
Cc1cc(OCc2ccc(C(=O)n3cccn3)o2)ccc1Cl	?	0	6%	3%	?	7%
CCc1ccc(NC(=O)CSc2nc(=O)n(Cc3cccnc3)c3c2CCC3)cc1	16µM*	/	3%	-28%	?	?
CC(=O)c1cc(-c2ccc(F)cc2)n(CC(=O)Nc2cc(C)cc(C)c2)c1C	?	/	5%	-3%	?	0%
CC(=O)Nc1cccc(-c2ccnc3c2CC(C)(C(=O)NCc2cccc(Cl)c2)O3)c1 (centres undefined)	4.1µM*	65	/	-11%	3.7µM*	-14%
CCc1nnc(NC(=O)c2ccc3ccccc3n2)s1	18µM*	34	11%	-48%	?	?
SMILES	DT40 TDP1 no CPT	IL-1B inflam inh	TDP1 inh	HepG2 tox	TDP1 cell CPT	TGFb SMAD3 inh
CCCn1c(CN2CCN(c3cccc(Cl)c3)CC2)nc2c1c(=O)n(C)c(=O)n2C	6.5µM*	25	4%	-39%	5.8µM*	-24%
CCCNC(=O)c1cc(Cl)c(NC(=O)C2=C(C)OCCS2)cc1OC	?	-53*	/	-2%	?	-2%
Cc1cc(C)c2cc(C#N)c(N3CCCN(C(=S)NCCCN(C)C)CC3)nc2c1	23µM*	-56*	/	-42%	?	?
O=C(CCN1C(=O)C2C3C=CC(C3)C2C1=O)NCCc1ccccc1 (centres undefined)	26µM*	26	1%	0%	?	-19%
O=C(NCc1ccc2c(c1)OCO2)c1ccc2c(c1)OCO2	-4%	-15	/	0%	-2%	-16%
CCC(=O)OCOc1ccc(/C=C2/CCC(CN(C)C)C2=O)cc1 (centres undefined)	2.9µM*	-1	/	-99%	2.3µM*	6.3µM*
CN1CC[C@@H]2C(=O)N3CCc4ccc(Br)cc4[C@@H]3C[C@@H]21	-7%	-10	/	-6%	-3%	-12%
O=C1N(Cc2ccccc2)c2ccccc2OC1(F)F	4%	7	/	3%	-6%	18%
CCOC(=O)c1ccc(Nc2ccc(-c3ccc(OC)c(OC)c3)nn2)cc1	4.6µM*	15	0%	-12%	?	8%
Nc1ccccc1C(=O)NNC1=C(C(=O)C(F)(F)F)CCC1	4.1µM*	6	10%	-34%	4.1µM*	13%
Cc1c(C)n(CCCN(C)C)c2ncnc(Nc3ccc(F)cc3)c12	-3%	-8	/	-9%	-7%	12%
O=C(NCC1(N2CCOCC2)CCCC1)c1cnn(-c2ncc3c(n2)-c2ccccc2CC3)c1C1CC1	-1%	/	/	/	9%[9.04 µM]	/
O=C(COC(=O)C1=COCCO1)Nc1cc(Cl)c(Cl)cc1Cl	-9%	24	-1%	-6%	-14%	3%
COc1ccc(-c2coc3c(CN4CCCCC4C)c(O)ccc3c2=O)cc1 (centres undefined)	18µM*	-6	/	-17%	6.5µM*	-5%
CCn1c(SCc2nc3ccccc3s2)nc2cc(S(=O)(=O)N3CCOCC3)ccc21	?	12	/	8%	29µM*	0%
COc1cccc(OCc2nn3c(=O)c(-c4ccccc4)nnc3s2)c1	-10%	12	/	-8%	-1%	-2%
